From PubChem BioAssay (EPA / NIEHS)
“And” between values parts separate entries of the source, which are not always exact repeats. Identical values can stand only once. The source made the active and inactive calls. Rule for the calls: active = hit-call score of the fitted dose curve at least 0.9, where 1 is the maximum; inactive = score below 0.9.

Assays:
[1] = read-out: Tissue plasminogen activator (tPA), PLAT (gene 5327); assay: BSK_BF4T_tPA: BioMAP Diversity Plus: BF4T Assay for Tissue plasminogen activator (tPA) Biomarker Activity (AID 2284272); details: primary human bronchial epithelial cells with fibroblasts
How it was run: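 tPA level quantified by ELISA at 24 h post-treatment in bronchial epithelial/dermal fibroblast co-cultures, gain of signal scored against DMSO baseline. Parallel cultures stained with 0.1% SRB (560 nm) to flag overt cytotoxicity.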

[2] = read-out: Plasminogen Activator Inhibitor-1 (PAI1), SERPINE1 (gene 5054); assay: BSK_BF4T_PAI1: BioMAP Diversity Plus: BF4T Assay for Plasminogen Activator Inhibitor-1 (PAI1) Biomarker Activity (AID 2284273); details: primary human bronchial epithelial cells with fibroblasts
How it was run: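 Co-culture of human bronchial epithelial cells and dermal fibroblasts exposed to compound for 24 h. PAI-1 measured by ELISA; activity fitted in positive direction versus DMSO. Parallel SRB staining assessed overt cytotoxicity.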

[3] = BSK_BF4T_SRB: Viability Assessment in the BioMAP Diversity Plus: BF4T Assay (AID 2284274); details: primary human bronchial epithelial cells with fibroblasts
How it was run: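 Co-culture of human bronchial epithelial cells and dermal fibroblasts (BioMAP BF4T) exposed 24 h. Total protein by sulforhodamine B staining (0.1% SRB after 10% TCA fixation, 560 nm) in parallel cultures; fitted vs DMSO.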

[4] = read-out: urokinase Plasminogen Activator (uPA), PLAU (gene 5328); assay: BSK_BF4T_uPA: BioMAP Diversity Plus: BF4T Assay for urokinase Plasminogen Activator (uPA) Biomarker Activity (AID 2284275); details: primary human bronchial epithelial cells with fibroblasts
How it was run: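 Co-culture of human bronchial epithelial cells and dermal fibroblasts; uPA quantified by ELISA 24 hours after dosing, fitted relative to DMSO. Parallel SRB total-protein staining assessed overt cytotoxicity.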

[5] = read-out: Matrix Metallopeptidase 9 (MMP9), MMP9 (gene 4318); assay: BSK_BF4T_MMP9: BioMAP Diversity Plus: BF4T Assay for Matrix Metallopeptidase 9 (MMP9) Biomarker Activity (AID 2284276); details: primary human bronchial epithelial cells with fibroblasts
How it was run: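 Co-culture of human bronchial epithelial cells and dermal fibroblasts dosed for 24 h; MMP-9 quantified by ELISA and fitted upward versus DMSO. Cytotoxicity monitored in parallel cultures by SRB total-protein staining at the biomarker time point.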

[6] = read-out: Vascular cell adhesion molecule 1 (VCAM1), VCAM1 (gene 7412); assay: BSK_IMphg_VCAM1: BioMAP Diversity Plus: IMphg Assay for Vascular cell adhesion molecule 1 (VCAM1) Biomarker Activity (AID 2284286); details: primary human endothelial cells with macrophages
How it was run: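 Human venular endothelial cells co-cultured with macrophages; VCAM-1 quantified by ELISA 24 h after dosing, fitted in the positive direction against DMSO. Cytotoxicity was checked in parallel cultures by SRB total-protein staining (0.1% SRB after 10% TCA fixation, 560 nm).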

[7] = read-out: CD40, CD40 (gene 958); assay: BSK_IMphg_CD40: BioMAP Diversity Plus: IMphg Assay for CD40 Biomarker Activity (AID 2284288); details: primary human endothelial cells with macrophages
How it was run: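 Venular endothelial cells co-cultured with macrophages (human primary), CD40 measured by ELISA 24 h after dosing. Positive-direction fit vs DMSO baseline; cytotoxicity tracked by SRB total-protein staining in parallel cultures.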

[8] = read-out: E-selectin (Homo sapiens) (UniProt P16581); assay: BSK_IMphg_ESelectin: BioMAP Diversity Plus: IMphg Assay for Eselectin Biomarker Activity (AID 2284291); details: primary human endothelial cells with macrophages
How it was run: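 Human venular endothelial cell–macrophage co-culture, E-selectin measured by ELISA 24 h after chemical dosing. Signal fitted in the positive direction against DMSO as negative control and baseline.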

[9] = BSK_IMphg_SRB: Viability Assessment in the BioMAP Diversity Plus: IMphg Assay (AID 2284292); details: primary human endothelial cells with macrophages;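 note: measured one day after compound addition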
How it was run: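 Human venular endothelial cells with macrophages, 24 h after chemical dosing; total protein by 0.1% SRB staining after 10% TCA fixation, read at 560 nm. Positive-direction fitting versus DMSO baseline.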

[10] = read-out: Macrophage colony-stimulating factor (MCSF), CSF1 (gene 1435); assay: BSK_IMphg_MCSF: BioMAP Diversity Plus: IMphg Assay for Macrophage colony-stimulating factor (MCSF) Biomarker Activity (AID 2284293); details: primary human endothelial cells with macrophages
How it was run: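 Co-culture of human venular endothelial cells and macrophages, 24 hours of chemical exposure. M-CSF quantified by ELISA, with parallel SRB total-protein staining for cytotoxicity; activity fitted relative to DMSO.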

[11] = read-out: Interleukin-10 (IL10), IL10 (gene 3586); assay: BSK_IMphg_IL10: BioMAP Diversity Plus: IMphg Assay for Interleukin-10 (IL10) Biomarker Activity (AID 2284294); details: primary human endothelial cells with macrophages
How it was run: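 Human venular endothelial cells cocultured with macrophages, dosed 24 h; IL-10 measured by ELISA, activity relative to DMSO. Cytotoxicity assessed in parallel cultures by sulforhodamine B total-protein staining.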

[12] = BSK_IMphg_SRB.Mphg: Macrophage Viability Assessment in the BioMAP Diversity Plus: IMphg Assay (AID 2284295); details: primary human endothelial cells with macrophages
How it was run: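 Venular endothelial cells co-cultured with macrophages, read 24 h after dosing. Total protein measured by 0.1% SRB staining after 10% TCA fixation, absorbance at 560 nm. Fitted in positive direction against DMSO baseline.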

[13] = tested on: TTR (gene 7276); assay: CCTE_GLTED_hTTR_0.5uM: CCTE's human Transthyretin (hTTR) Inhibition Assay, with 0.5uM TTR, Great Lakes Toxicology and Ecology Division (GLTED) Lab (AID 2284320)
How it was run: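 Cell-free displacement assay in which human TTR at 0.5 uM was incubated with test chemical for 2 h. Displacement of the ANSA probe was read by fluorescence at 380 nm excitation/475 nm emission. Loss of signal was fitted in the positive direction versus DMSO.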

[14] = CCTE_Padilla_ZF_Score.Craniofacial: CCTE's 144 Hour Post-fertilization zebrafish Assay Score for Craniofacial Malformation, Padilla Lab (AID 2284405)
How it was run: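 Wild-type zebrafish embryos (with chorions), one per well in 10% Hanks', were dosed at 6–8 hpf in sealed plates and kept at 26C. They were rinsed at 5 dpf. At 6 dpf two blinded assessors scored craniofacial malformations by brightfield stereomicroscopy.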

[15] = CCTE_Padilla_ZF_Score.Edema: CCTE's 144 Hour Post-fertilization zebrafish Assay Score for Edema Malformation, Padilla Lab (AID 2284406)
How it was run: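 Wild-type zebrafish embryos, one per well in Hanks' solution, dosed at 6-8 hpf, sealed and reared at 26C on a 14:10 h cycle; rinsed on 5 dpf. At 6 dpf, blinded assessors scored edema by stereomicroscopy.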

[16] = CCTE_Padilla_ZF_Score.Spine: CCTE's 144 Hour Post-fertilization zebrafish Assay Score for Spine Malformation, Padilla Lab (AID 2284407)
How it was run: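 Wild-type zebrafish embryos, one per well in Hanks' solution, dosed at 6–8 hpf in sealed plates at 26C, 14:10 h light:dark; rinsed at 5 dpf. Two blinded assessors scored spinal defects by stereomicroscopy at 6 dpf; fitted versus DMSO.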

[17] = CCTE_Padilla_ZF_Score.Swim_bladder: CCTE's 144 Hour Post-fertilization zebrafish Assay Score for Swim Bladder Malformation, Padilla Lab (AID 2284408)
How it was run: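 Wild-type zebrafish embryos, one per well in 10% Hanks', dosed at 6–8 hpf, sealed, reared at 26C and rinsed at 5 dpf. Blinded assessors scored uninflated swim bladder by stereomicroscopy at 6 dpf, relative to DMSO.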

[18] = CCTE_Padilla_ZF_Score.Position: CCTE's 144 Hour Post-fertilization zebrafish Assay Score for Position, Padilla Lab (AID 2284409)
How it was run: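 Wild-type zebrafish embryos (with chorions) exposed singly from 6–8 hpf in sealed wells of Hanks' solution at 26C, rinsed at 5 dpf. At 6 dpf, blinded assessors scored abnormal water-column position by brightfield stereomicroscopy, relative to DMSO.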

[19] = CCTE_Padilla_ZF_Score.Living: CCTE's 144 Hour Post-fertilization zebrafish Assay Score for Viability, Padilla Lab (AID 2284410);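 note: larval death at 6 dpf judged by absent heartbeat or coagulation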
How it was run: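 Wild-type zebrafish embryos were exposed singly from 6–8 hpf in sealed wells of Hanks' solution at 26C, then rinsed at 5 dpf. At 6 dpf, blinded assessors scored mortality (no heartbeat or coagulation) by stereomicroscopy, fitted against DMSO.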

[20] = CCTE_Padilla_ZF_Score.Tail: CCTE's 144 Hour Post-fertilization zebrafish Assay Score for Tail Malformation, Padilla Lab (AID 2284414)
How it was run: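 Wild-type zebrafish embryos, one per well in 200 uL 10% Hanks', dosed at 6-8 hpf, sealed, and kept at 26 C on a 14:10 h light cycle. Chemical was rinsed out at 5 dpf. Blinded brightfield scoring of tail defects followed at 6 dpf.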

Sequence of E-selectin (Homo sapiens) (P16581 whole entry, looked up): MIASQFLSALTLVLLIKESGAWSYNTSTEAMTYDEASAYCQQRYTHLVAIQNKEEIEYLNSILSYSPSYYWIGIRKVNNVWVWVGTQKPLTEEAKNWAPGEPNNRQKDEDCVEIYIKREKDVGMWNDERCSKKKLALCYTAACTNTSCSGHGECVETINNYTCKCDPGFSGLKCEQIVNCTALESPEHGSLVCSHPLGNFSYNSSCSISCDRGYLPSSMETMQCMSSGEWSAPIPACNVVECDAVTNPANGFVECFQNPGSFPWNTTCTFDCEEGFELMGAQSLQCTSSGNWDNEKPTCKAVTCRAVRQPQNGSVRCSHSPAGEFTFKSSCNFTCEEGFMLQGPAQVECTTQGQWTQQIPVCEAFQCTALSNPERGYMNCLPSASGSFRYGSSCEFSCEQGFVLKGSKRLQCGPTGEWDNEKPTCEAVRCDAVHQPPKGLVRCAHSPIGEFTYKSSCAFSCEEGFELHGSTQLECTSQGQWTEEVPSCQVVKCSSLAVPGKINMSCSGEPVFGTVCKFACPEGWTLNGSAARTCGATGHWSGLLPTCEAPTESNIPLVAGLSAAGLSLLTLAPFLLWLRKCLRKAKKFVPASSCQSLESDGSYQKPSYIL

**Q.** For OC(C(F)(F)F)(C(F)(F)F)C(O)(C(F)(F)F)C(F)(F)F, which outcome [1] is on record?
**A.** Its outcome is “inactive”.

**Q.** What about the AC50 [2] of the same compound?
**A.** The AC50 was 14.4 µM (active) and 8.31 µM (active).

**Q.** What about the outcome [3] of the same compound?
**A.** The outcome was “inactive”.

**Q.** And the outcome [4]?
**A.** The outcome was “inactive”.

**Q.** And the outcome [5]?
**A.** The outcome was “inactive”.

**Q.** What about the AC50 [6] of the same compound?
**A.** The AC50 was 23.6 µM (active) and 22.1 µM (active).

**Q.** What about the AC50 [7] of the same compound?
**A.** The AC50 was 23 µM (active) and 21.1 µM (active).

**Q.** What about the AC50 [8] of the same compound?
**A.** The AC50 was 22 µM (active) and 30 µM (active).

**Q.** What about the AC50 [9] of the same compound?
**A.** Its AC50 is 34.1 µM (active) and 34.8 µM (active).

**Q.** And the AC50 [10]?
**A.** The AC50 was 20 µM (active) and 8.19 µM (active).

**Q.** What about the AC50 [11] of the same compound?
**A.** Its AC50 is 23.6 µM (active) and 21.1 µM (active).

**Q.** What about the AC50 [12] of the same compound?
**A.** The AC50 was 41.5 µM (active) and 37.7 µM (active).

**Q.** What about the AC50 [13] of the same compound?
**A.** Its AC50 is 11000 nM (active).

**Q.** And the AC50 [14]?
**A.** Its AC50 is 2570 nM (active).

**Q.** And the AC50 [15]?
**A.** Its AC50 is 2660 nM (active).

**Q.** What about the outcome [16] of the same compound?
**A.** The outcome was “inactive”.

**Q.** What about the AC50 [17] of the same compound?
**A.** The AC50 was 2660 nM (active).

**Q.** And the outcome [18]?
**A.** Its outcome is “inactive”.

**Q.** What about the AC50 [19] of the same compound?
**A.** Its AC50 is 11800 nM (active).

**Q.** What about the outcome [20] of the same compound?
**A.** Its outcome is “inactive”.
